SMILES strings stand for the structures. Screen size: about 3,300 compounds; fewer than 10 were called active.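 Rule for the calls: active = growth inhibition above 90% in viable cell count at a single dose; inactive = growth inhibition below 90%.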 These entries were drawn from the full list.

Results on 38 compounds are retold here after PubChem BioAssay AID770 (SRMLSC, 2007).

This experiment is described as follows: HT29 colon tumor cell growth inhibition, primary screen, imaging, high content imaging, 24 h, CellTiter-Glo (AID 770).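 For condensed nuclei: share of cells whose nuclear area falls below control median minus 1.5 SD.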 The following applies: HT29 cell number by imaging, at 10 µM, stronger effect = higher value; for condensed nuclei: measured here: percent cells with condensed nuclei. (ATP-based viability assays read luminescence as a measure of living cells.)
Where [1] appears, read: measured here: ATP CellTiter-Glo viability.

Consider `Cc1ccc(CNc2oc(COc3ccccc3Cl)nc2C#N)cc1`, for which the growth inhibition is -7.99% (inactive) and the condensed nuclei was 4.34%. Also, under setting [1], the growth inhibition is -1.41%.
As to `Nc1c2c(nc3ccccc13)N(c1ccccc1)CC2`, the growth inhibition was -26.1% (inactive) and the condensed nuclei turned out to be 3.19%. For the same compound, the growth inhibition under setting [1] was -9.66%.
The matching figures for `CCN(CC)CCCn1c(C)cc2c(c1=O)C(c1ccccc1)C(C#N)=C(N)O2` (centres undefined): 3.77% (inactive), 3.21% and -0.04%.
The matching figures for `Cc1ccc(N(CN2C(=O)NC(C)(C)C2=O)CN2C(=O)NC(C)(C)C2=O)cc1`: 24.1% (inactive), 3.39% and -7.36%.
Taken in the same sequence, the figures for `CC(C)Nc1nc(NC(C)C)nc(N(C)n2cnnc2)n1` were -12.4% (inactive), 2.84% and -9.08%.
For the compound `CCN(CC)CCNc1nc2c(c(=O)[nH]c(=O)n2C)n1CCOc1ccccc1`, the growth inhibition is -28.8% (inactive) and the condensed nuclei was determined as 2.26%. Further, the growth inhibition under setting [1] amounted to -0.48%.
Taken in the same sequence, the figures for `COc1cccc2c1C(=O)c1c(O)c3c(c(O)c1C2=O)C[C@@](O)(C(=O)CO)C[C@@H]3O[C@H]1C[C@H](N)[C@H](O)[C@H](C)O1` were 84.2% (inactive), 0% and 0%.
As to `Cn1c(O)c(C=Nc2ccc(Cc3ccncc3)cc2)c(=O)n(C)c1=O`, the growth inhibition is 13.2% (inactive) and the condensed nuclei is 1.24%. In addition, the growth inhibition under setting [1] is -6.92%.
Consider `CC1(C)Cc2c(sc3c4nnnn4c4nnnn4c23)CO1`, for which the growth inhibition is 6.59% (inactive) and the condensed nuclei is 2.72%. Besides, under setting [1], the growth inhibition was -3.55%.
Consider `CN1CCc2c(n(CC(O)CN3C(=O)c4ccccc4S3(=O)=O)c3ccccc23)C1=O` (centres undefined), for which the growth inhibition is 3.96% (inactive) and the condensed nuclei was 8.09%. In addition, the growth inhibition under setting [1] was -10.2%.
The matching figures for `COC(=O)c1n[nH]c2ccccc12`: 52.2% (inactive), 5% and 8.18%.
For `Cc1ccc(C(=O)C2=C(O)C(=O)N(CCN3CCOCC3)C2c2ccccn2)o1` (centres undefined), the growth inhibition was 20.8% (inactive) and the condensed nuclei was found to be 4.96%. Moreover, under setting [1], the growth inhibition is 0.76%.
Taken in the same sequence, the figures for `O=C1NCC(COCC2CC=CCC2)O1` (centres undefined) were 12.9% (inactive), 2.4% and -2.87%.
Taken in the same sequence, the figures for `Cc1cccn2c(=O)c3cc(C(N)=S)c(=N)n(CCCOC(C)C)c3nc12` were -47.5% (inactive), 3.48% and -18.1%.
Taken in the same sequence, the figures for `COc1ccc(N2CCN(c3oc(COc4ccc(Cl)cc4)nc3C#N)CC2)cc1` were 22.4% (inactive), 2.73% and 12.5%.
As for `CC(=Nc1ccc(C)c(C)c1)C1=C(O)CCC1=O`, the growth inhibition was 6.59% (inactive) and the condensed nuclei was determined as 3.62%. Under setting [1], the growth inhibition is -5.94%.
Regarding `OCCN1CCN(CCCN2c3ccccc3Sc3ccc(Cl)cc32)CC1`, the growth inhibition was 95.8% (active) and the condensed nuclei was 11.7%. Moreover, the growth inhibition under setting [1] amounted to 77.7%.
The matching figures for `Cn1c(SCC(=O)N2CCOCC2)nnc1-c1ccc(Cl)cc1Cl`: 30.4% (inactive), 2.99% and -11.5%.
The matching figures for `COC(=O)C(NC(C)=O)(Nc1ccccc1)C(=O)OC`: -24.8% (inactive), 3.37% and -9.05%.
As for `COc1nc(NS(=O)(=O)c2ccc(C)cc2)nc(C)c1Cl`, the growth inhibition is 9.89% (inactive) and the condensed nuclei was determined as 2.47%. The growth inhibition under setting [1] was determined as -6.08%.
The matching figures for `O=C(c1cccc2ccccc12)N1CCC(N2CCN(c3ccccc3)CC2)CC1`: -27.1% (inactive), 3.56% and -18.2%.
For `CCOc1ccc(/C(O)=C2/C(=O)C(=O)N(CCN(CC)CC)C2c2ccco2)cc1` (centres undefined), the growth inhibition was -44.4% (inactive) and the condensed nuclei turned out to be 3.46%. Further, under setting [1], the growth inhibition was -11.1%.
Taken in the same sequence, the figures for `CC(NC(=O)CSc1nnc(COc2ccccc2)o1)c1ccccc1` (centres undefined) were 2.08% (inactive), 4.42% and -10.8%.
Taken in the same sequence, the figures for `Cc1nc2c(c(=O)n1CC1CCCO1)c1nc3ccccc3nc1n2CC(C)C` (centres undefined) were 47.8% (inactive), 7.73% and 4.29%.
Turning to `Nc1ccc2oc(-c3ccccc3Cl)nc2c1`, the growth inhibition is 26.7% (inactive) and the condensed nuclei amounted to 11.4%. Also, under setting [1], the growth inhibition was 5.57%.
The matching figures for `FC(F)(F)c1cccc(N2CCc3cn[nH]c32)c1`: 21.1% (inactive), 4.2% and -4.43%.
The matching figures for `O=C1CC(c2ccccc2)NC(=O)N1` (centres undefined): -5.61% (inactive), 3.08% and 1.46%.
Taken in the same sequence, the figures for `O=C(NCCOCCOCCNC(=O)c1cccnc1)c1cccnc1` were -50.5% (inactive), 2.66% and -16.6%.
As to `O=C(C1=C(O)C(=O)N(CCCN2CCOCC2)C1c1ccccn1)c1cc2ccccc2o1` (centres undefined), the growth inhibition was -11.4% (inactive) and the condensed nuclei was determined as 2.31%. For the same compound, the growth inhibition under setting [1] is -7.9%.
Taken in the same sequence, the figures for `O=C1CC(C(=O)O)c2ccccc2N1` (centres undefined) were 10.3% (inactive), 2.67% and 0.11%.
As to `CC1(C)Cc2c(C#N)c(OCC(=O)c3ccc(Cl)cc3)nc(-c3ccoc3)c2CO1`, the growth inhibition is 18.7% (inactive) and the condensed nuclei came to 4.85%. The growth inhibition under setting [1] was 21.9%.
Taken in the same sequence, the figures for `Cc1ccc(C2C(C(=O)c3cc4ccccc4o3)=C(O)C(=O)N2CCN(C)C)o1` (centres undefined) were -17.9% (inactive), 2.37% and -1.01%.
On to `COCc1[nH]nc2c1C(c1ccccc1OC)C(C#N)=C(N)O2` (centres undefined), for which the growth inhibition is 34.7% (inactive) and the condensed nuclei turned out to be 3.93%. Further, the growth inhibition under setting [1] is -0.21%.
Take `CC1CCc2cc(F)cc3c(O)c(C(=O)NCC4CCCO4)c(=O)n1c23` (centres undefined): the growth inhibition was 12.1% (inactive) and the condensed nuclei worked out at 2.11%. The growth inhibition under setting [1] was 11.9%.
Take `CN(C)CCCN(CCCNC(=O)/C=N/O)Cc1ccccc1`: the growth inhibition was -11.9% (inactive) and the condensed nuclei came out at 2.84%. Moreover, under setting [1], the growth inhibition is -9.76%.
The matching figures for `Cc1ccc(Oc2nc3c(c(=O)n(Cc4ccccc4F)c(=O)n3C)n2C)cc1`: 1.1% (inactive), 1.09% and 5.27%.
The matching figures for `CCOC(=O)CSc1nc(N)c(C#N)c(-c2ccc(OC)cc2)c1C#N`: -7.67% (inactive), 3.97% and -12.5%.
As for `O=C(O)c1c[nH]c2ccc(S(=O)(=O)N3CCOCC3)cc12`, the growth inhibition was -36.6% (inactive) and the condensed nuclei came to 1.85%. The growth inhibition under setting [1] is -2.36%.
